The values that follow come from PubChem BioAssay AID602292 (National Center for Advancing Translational Sciences (NCATS), 2012).

About 380 (29%) of roughly 1,300 compounds were called active. Roughly 37% stayed inconclusive and do not appear here. The list shows a part of the results. Unmarked numbers belong to inactive results. The call rests on the fitted dose curve; in most records, active means well fitted inhibition curve with a large enough effect; inconclusive means small, poorly fitted or top-dose-only effect; inactive means flat fitted curve, though single readings scatter.
On the % scale 0 is the no-effect control and ±100 the full control effect; potency means the concentration at half of the fitted maximal effect.

Chain of Thyrotropin receptor (Homo sapiens) (P16473 whole entry, looked up): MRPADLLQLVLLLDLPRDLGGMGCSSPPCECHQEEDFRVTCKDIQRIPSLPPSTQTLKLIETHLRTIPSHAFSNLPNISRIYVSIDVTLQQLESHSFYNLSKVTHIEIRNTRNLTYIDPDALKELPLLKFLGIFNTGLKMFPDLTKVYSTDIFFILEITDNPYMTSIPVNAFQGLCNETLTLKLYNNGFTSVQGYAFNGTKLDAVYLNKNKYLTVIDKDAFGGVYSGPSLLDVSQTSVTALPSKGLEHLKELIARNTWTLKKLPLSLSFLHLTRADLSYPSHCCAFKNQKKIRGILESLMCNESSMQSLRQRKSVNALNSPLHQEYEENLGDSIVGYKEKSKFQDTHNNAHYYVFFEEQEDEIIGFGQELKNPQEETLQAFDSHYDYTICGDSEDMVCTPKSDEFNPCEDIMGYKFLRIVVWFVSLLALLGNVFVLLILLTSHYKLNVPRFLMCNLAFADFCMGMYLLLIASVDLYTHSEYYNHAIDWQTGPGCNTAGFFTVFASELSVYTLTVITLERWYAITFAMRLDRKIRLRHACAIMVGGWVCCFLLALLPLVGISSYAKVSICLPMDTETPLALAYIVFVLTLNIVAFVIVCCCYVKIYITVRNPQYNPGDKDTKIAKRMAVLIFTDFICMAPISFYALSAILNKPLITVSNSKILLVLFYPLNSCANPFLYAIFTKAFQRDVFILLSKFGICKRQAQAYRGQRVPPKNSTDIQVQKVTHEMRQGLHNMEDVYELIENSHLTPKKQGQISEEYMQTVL

The target of this assay is Thyrotropin receptor (Homo sapiens) (UniProt P16473). The assay can be described thus: qHTS for antagonists of the Thyroid Stimulation Hormone Receptor: Hit Validation in Primary Screen. Further: nearly all actives have a fitted effect of over 80% in size.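 On activity change, negative = inhibition: cells stimulated with TSH at EC80 of 4 nM during compound exposure; cAMP by competitive HTRF where cellular cAMP lowers the 665 nm FRET signal.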 To be noted: TSHR-expressing cells, cAMP antagonist mode; series mostly up to 58 µM; activity change, negative = inhibition: at the top concentration. A digest of the protocol:
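Competitive HTRF detected cAMP in lysates of TSHR cells, read 30 minutes after antibody and d2 addition at room temperature. Before lysis, cells had 2 hours at 37 deg C with compound plus EC80 TSH, 4nM final.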
With `O=[N+]([O-])c1cc(Br)c(O)c(/C=N/Nc2nnnn2-c2cccc3ccccc23)c1`, the Potency was 7.57 µM (active).

`CS(=O)(=O)N(CC(=O)N1CCOCC1)c1cccc(F)c1`: the “activity change, negative = inhibition” value is -1.09%.

Take `CCn1c(Cl)c(C=O)s/c1=N\S(=O)(=O)c1ccccc1`: the Potency was 21.3 µM (active).

Take `COc1ccc(/C=N/NC(=O)c2ccoc2C)cc1COc1c(C)cccc1C`: the Potency is 12 µM (active).

On to `CC(=O)N1c2ccc(S(=O)(=O)NCCC(=O)Nc3cccc(Cl)c3)cc2CC1C` (stereo unspecified), for which the “activity change, negative = inhibition” value was -2.02%.

Turning to `Cc1nn(-c2ccc(N3CCOCC3)nn2)c(C)c1CCC(=O)NCc1ccccc1F`, the “activity change, negative = inhibition” value is -2.51%.

Consider `Cc1c(C(=O)OC/C(O)=C(\C#N)c2nc3ccccc3[nH]2)oc2ccc(Br)cc12`, for which the “activity change, negative = inhibition” value was -3.86%.

Take `O=C(O)c1cccc(NC2=C(Cl)C(=O)c3ccccc3C2=O)c1`: the Potency was 23.9 µM (active).

As for `CCC1Sc2ccc(S(=O)(=O)CCC(=O)Nc3ccccc3Cl)cc2NC1=O` (stereo unspecified), the “activity change, negative = inhibition” value was -11.6%.

`COC(=O)c1cc(-c2c[nH]c3ccccc23)n[nH]1`: the “activity change, negative = inhibition” value is -11.6%.

In the case of `Cc1cc(NC(=O)c2cc(-c3ccco3)on2)nn1Cc1ccc(Cl)cc1`, the Potency was 30.1 µM (active).

As for `Cc1sc2ncn(CC(=O)NCCCC(=O)NCc3ccc(F)cc3)c(=O)c2c1C`, the “activity change, negative = inhibition” value was -3%.

`CC(Sc1nnc2c(n1)[nH]c1ccccc12)C(=O)N(C)C1CCCCC1` (stereo unspecified): the Potency is 26.9 µM (active).

Consider `C=C(C)C(=O)OCC(O)COc1ccc(C(C)(C)c2ccc(OCC(O)COC(=O)C(=C)C)cc2)cc1` (stereo unspecified), for which the Potency was 21.3 µM (active).

`O=C(Nc1cccc(Cl)c1)c1cc(N=Nc2ccc([N+](=O)[O-])cc2Cl)ccc1O`: the Potency is 0.478 µM (active).

Regarding `Cc1ccc(Sc2ncccc2NC(=O)c2ccccc2Cl)cc1`, the “activity change, negative = inhibition” value was -0.893%.

As for `COc1ccc2cc(/C=C3\SC(=S)NC3=O)c(N3CCOCC3)nc2c1`, the Potency is 3.38 µM (active).

With `COCC(C)NC(=O)C1c2ccccc2Oc2ccccc21` (stereo unspecified), the “activity change, negative = inhibition” value was -5.99%.

On to `C=CCN(c1ccccc1)S(=O)(=O)c1ccc2[nH]cc(C(=O)NCCOC)c(=O)c2c1`, for which the “activity change, negative = inhibition” value is -10.1%.

As to `Cc1ccc(-n2[nH]c(C)c(/C=N/Nc3ccc([N+](=O)[O-])cc3[N+](=O)[O-])c2=O)cc1`, the Potency was 6.75 µM (active).

In the case of `CCc1ccccc1NC(=O)C1CCCN(S(=O)(=O)c2ccc3c(c2)CC(C)N3C(C)=O)C1` (stereo unspecified), the “activity change, negative = inhibition” value is -5.5%.

Regarding `CC(=O)Nc1ccc(S(=O)(=O)Nc2c(NC3CCCCC3)c3ccccc3oc2=O)cc1`, the “activity change, negative = inhibition” value is 0.576%.

For `CC(=O)c1cccc(NC(=O)CCCSc2ccccc2)c1`, the “activity change, negative = inhibition” value is -8.01%.

In the case of `COc1cccc(CN(C)C(=O)CNC(=O)c2ccc(-c3ccccc3)cc2)c1OC`, the Potency is 26.9 µM (active).

Turning to `CCOC(=O)c1[nH]c2cc(OC)c(OC)cc2c1NC(=O)c1ccc2c(c1)OCO2`, the “activity change, negative = inhibition” value was -2.79%.

With `N#Cc1c(F)cccc1N1CCN(Cc2ccc3c(c2)OCO3)CC1`, the “activity change, negative = inhibition” value was -2.54%.
